High-throughput results (PubChem BioAssay)
Pf Dd2 inh – blocks growth of Plasmodium falciparum Dd2 parasites; P. falciparum Dd2 growth, SYBR Green, 72 h; stronger effect = lower value; 94,000 compounds, 2.3% hits; activity change, % at 10 µM; in the data active = activity change below about -80%; inconclusive = no clear call, values can overlap the other calls
T cruzi growth-1 – T. cruzi proliferation inhibition; T. cruzi beta-gal in NIH3T3, GalScreen luminescence, 90 h; inhibition, % at 8.34 µM; 77,000 compounds, 5.9% hits; AID 624255;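 active = mean inhibition above about 93%, with at least 55% of replicates each passing it, limit read from the data, passing the limit was not always enough; inconclusive = only one of those two conditions holds; inactive = neither condition holds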
C diff growth – blocks growth of Clostridium difficile. 86,000 compounds, 0.25% hits. growth activity, negative = inhibition, % at 16 µg/mL (by protocol). Clostridium difficile clinical isolate growth, OD600, 24 h; stronger effect = lower value;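 active = mean growth activity at or below -80% and every replicate also at or below -80%; inconclusive = mean at or below -80% but some replicate above -80%; inactive = mean growth activity above -80%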;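 also: 0% = DMSO wells and -100% = levofloxacin 16 µg/mL wells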
T cruzi growth-2 – blocks T. cruzi growth in NIH3T3 host cells. shares compounds with T cruzi growth-1. T. cruzi beta-gal in NIH3T3, GalScreen luminescence, 90 h. inhibition, % at 8.35 µM. 5,600 compounds, 72% hits. AID 651739;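 active = mean replicate inhibition above about 95% and at least 55% of replicates individually reaching it, limit read from the data; inconclusive = only one of the two criteria is met; inactive = neither criterion is met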
T cruzi growth-3 – blocks T. cruzi growth in NIH3T3 host cells; shares compounds with T cruzi growth-1; T. cruzi beta-gal in NIH3T3, GalScreen luminescence, 90 h; AID 651740; inhibition, % at 2.09 µM; 5,600 compounds, 21% hits;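 active = mean inhibition above about 95%, with at least 55% of replicates also reaching it, limit read from the data; inconclusive = meets just one of the two conditions; inactive = meets neither condition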;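 also: plate controls were neutral control median for no effect and positive control median for full effect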
3T3 cytotox – NIH/3T3 (mouse) viability loss; shares compounds with T cruzi growth-1; NIH/3T3 viability, CellTiter-Glo ATP luminescence, 90 h; cytotoxicity (signal decrease), % at 8.35 µM; 5,600 compounds, 14% hits;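 active = mean signal decrease across replicates above about 35% based on untreated-well scatter, with enough replicates individually passing, limit read from the data; inconclusive = no rule stated though some were filed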;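 also: 0% = median of neutral control wells and 100% = median of positive control wells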
NIH3T3 tox 2 – kills mouse NIH/3T3 fibroblasts. NIH/3T3 viability, CellTiter-Glo ATP luminescence, 90 h. AID 651744. shares compounds with T cruzi growth-1. 5,600 compounds, 56% hits. inhibition, % at 24.9 µM;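 active = mean loss of cell viability signal at or above a set limit, and enough replicates individually reaching it; inconclusive = meets only the mean limit or only the replicate share; inactive = meets neither condition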;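 also: 0% = median of neutral control wells and 100% = median of positive control wells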
* = called active by the depositor; ? = inconclusive; · = no result shown; ! = not confirmed by another sample. A selection: hits, their analogues and other compounds. The true share with any hit is near 6.8%.

SMILES	Pf Dd2 inh	T cruzi growth-1	C diff growth	T cruzi growth-2	T cruzi growth-3	3T3 cytotox	NIH3T3 tox 2
O=C(c1ccc(F)cc1)N1CC2(C1)[C@@H](c1ccccc1)[C@@H](CO)N2Cc1ccccn1	6.9	·	22.6	·	·	·	·
CC(C)C#Cc1cnc2c(c1)C(=O)N([C@@H](C)CO)C[C@H](C)[C@H](CN(C)C(=O)Nc1ccc(F)cc1)O2	-34.3	101.7*	12.0	46.5	39.5	29.6	?
CCCN1C[C@H](C)[C@H](OC)CN(C)C(=O)c2cc(NC(=O)c3ccccc3F)ccc2OC[C@@H]1C	-2.2	13.5	·	·	·	·	·
CO[C@H]1CN(C)C(=O)c2ccc(NC(=O)C3CCCC3)cc2OC[C@H](C)N(C)C[C@@H]1C	-7.0	·	-0.7	·	·	·	·
CCCN1[C@@H]2c3ccc(-c4ccccc4F)c(=O)n3C[C@@H]2[C@@H](CO)[C@@H]1C(=O)NCC	7.6	98.4*	-6.6	20.6	-14.9	3.5	-6.1
C[C@H](CO)N1C[C@H](C)[C@@H](CN(C)S(=O)(=O)c2cccs2)OCCCC[C@H](C)Oc2ccc(NC(=O)Nc3ccc(C(F)(F)F)cc3)cc2C1=O	-45.5	96.9*	-11.1	102.0*	117.0*	33.2	26.2*
COC(=O)C[C@@H]1C[C@H]2c3cc(NS(C)(=O)=O)ccc3O[C@H]2[C@@H](CO)O1	42.1	-32.0	-2.1	·	·	·	·
C[C@@H]1CN([C@@H](C)CO)C(=O)CCCn2cc(nn2)CO[C@H]1CN(C)Cc1ccc(C(F)(F)F)cc1	-1.3	-14.6	·	·	·	·	·
CO[C@@H]1CN(C)C(=O)c2ccc(NC(=O)c3ccccc3F)cc2OC[C@@H](C)N(CC2CC2)C[C@@H]1C	-7.8	20.1	-0.7	·	·	·	·
O=C(Nc1ccc(F)cc1)N1CCCCN2[C@H](CO)[C@H](c3ccc(-c4cccc(F)c4)cc3)[C@H]2C1	-25.5	48.8	57.2	·	·	·	·
C[C@H]1CN([C@@H](C)CO)C(=O)c2cccc(N(C)C)c2O[C@@H]1CN(C)C(=O)Nc1ccc(C(F)(F)F)cc1	-14.6	39.9	2.1	·	·	·	·
C[C@@H]1CN([C@H](C)CO)C(=O)c2c(c3ccccc3n2C)-c2ccccc2CO[C@@H]1CN(C)S(C)(=O)=O	16.8	13.0	·	·	·	·	·
CC(C)[C@@H](C)NC(=O)N(C)C[C@H]1OCc2ccccc2-c2c(n(C)c3ccccc23)C(=O)N([C@@H](C)CO)C[C@@H]1C	-17.8	13.3	·	·	·	·	·
C[C@H](CO)N1C[C@H](C)[C@@H](CN(C)Cc2ccc(Oc3ccccc3)cc2)Oc2ccc(NS(=O)(=O)c3cccs3)cc2C1=O	-9.1	83.8	·	·	·	·	·
O=C(Nc1ccccc1)N1CCCCN2[C@H](CO)[C@H](c3ccc(-c4ccccc4)cc3)[C@@H]2C1	-33.2	112.5*	-7.4	108.7*	31.5	-13.9	13.1
CN(C)C(=O)[C@H]1[C@H](CO)[C@H]2Cn3c(ccc(-c4ccccc4)c3=O)[C@@H]1N2CC1CCCC1	-0.5	?	-1.4	84.9	25.7	4.9	?
CCCNC(=O)[C@@H]1[C@@H](CO)[C@@H]2Cn3c(ccc(C4=CCCC4)c3=O)[C@H]1N2	3.3	99.6*	-1.2	-3.6	-18.8	-1.5	-6.8
CNC(=O)C[C@@H]1CC[C@@H]2[C@@H](COc3ccc(NS(=O)(=O)c4ccccc4C)cc3C(=O)N2C)O1	-1.4	47.4	-2.5	·	·	·	·
COc1ccc2c3c(n(C)c2c1)[C@@H](CO)N(CC1CC1)CC31CCN(Cc2ccc(F)cc2)CC1	-76.8	·	7.7	·	·	·	·
CC(C)C#Cc1cnc2c(c1)C(=O)N([C@@H](C)CO)C[C@@H](C)[C@H](CN(C)C(=O)Cc1ccncc1)O2	-60.6	58.8	0.2	·	·	·	·
C[C@@H]1CN([C@H](C)CO)C(=O)c2cc(NC(=O)C3CCCCC3)ccc2O[C@@H](C)CCCCO[C@@H]1CN(C)S(=O)(=O)c1cn(C)cn1	-27.3	-61.0	1.2	·	·	·	·
Cc1cccc(-c2ccc([C@@H]3[C@@H](CO)N4CCCCN(Cc5cncnc5)C[C@@H]34)cc2)c1	13.1	43.4	-3.6	·	·	·	·
Cc1noc(C)c1NC(=O)N(C)C[C@@H]1Oc2c(NS(=O)(=O)c3c(C)noc3C)cccc2C(=O)N([C@@H](C)CO)C[C@@H]1C	27.6	15.9	0.1	·	·	·	·
O=C(Nc1cc(Cl)cc(Cl)c1)N[C@H]1CC[C@@H](CCNS(=O)(=O)c2cccc(F)c2)O[C@@H]1CO	6.2	?	13.8	99.5*	38.7	39.8*	81.5*
C[C@@H]1CCCCO[C@H](CN(C)C(=O)Nc2cccc3ccccc23)[C@H](C)CN([C@@H](C)CO)C(=O)c2cc(NC(=O)c3ccccc3)ccc2O1	-64.5	100.6*	-4.8	109.2*	69.8	-7.3	-4.9
SMILES	Pf Dd2 inh	T cruzi growth-1	C diff growth	T cruzi growth-2	T cruzi growth-3	3T3 cytotox	NIH3T3 tox 2
COc1ccc2c3c(n(C)c2c1)[C@@H](CO)N(Cc1cccnc1)CC31CCN(Cc2cccnc2)CC1	32.7	·	·	·	·	·	·
O=C(C[C@@H]1C[C@H]2c3cc(NC(=O)Nc4ccccc4)ccc3O[C@H]2[C@H](CO)O1)NCc1ccccn1	4.2	6.3	-0.1	·	·	·	·
C[C@@H]1CCCCO[C@@H](CN(C)C(=O)CCCN(C)C)[C@@H](C)CN([C@H](C)CO)C(=O)c2cc(N(C)C)ccc2O1	13.6	108.1*!	-0.9	54.7	1.0	7.6	9.0
O=C(Nc1cccc(Cl)c1)N[C@H]1CC[C@H](CCNC(=O)C2CCCCC2)O[C@@H]1CO	0.3	-9.2	2.0	·	·	·	·
CCC(=O)N1CC2(CN(C(=O)Nc3ccccc3F)C2)c2c([nH]c3cc(OC)ccc23)[C@@H]1CO	-47.5	·	-3.2	·	·	·	·
C[C@H](CO)N1C[C@H](C)[C@@H](CN(C)S(=O)(=O)c2ccc(F)cc2)Oc2ccc(N(C)C)cc2C1=O	-4.3	·	0.4	·	·	·	·
C[C@@H]1CN([C@@H](C)CO)C(=O)c2cc(NC(=O)CCCCCC(=O)Nc3ccccc3N)ccc2O[C@@H]1CN(C)S(=O)(=O)c1ccc(Cl)cc1	-54.7	·	-0.1	·	·	·	·
C[C@H]1CN([C@@H](C)CO)S(=O)(=O)c2ccc(C#CCC3CCCC3)cc2O[C@@H]1CN(C)C(=O)CC1CC1	-65.7	121.4*	15.5	102.7*	112.6*	-22.2	105.1*
C[C@H]1CN([C@@H](C)CO)C(=O)c2cc(NS(=O)(=O)c3ccccc3)ccc2O[C@@H]1CN(C)CC1CC1	7.4	-1.2	-5.1	·	·	·	·
